The supplement of paper PMC6555819

What was measured:
Experiment in all cases: PBM binding z-score (relative to random genomic background probes); higher = stronger binding; sequences stand for … in GC…GCGATTGACAGCGTAGAATGAAGG
[1] = system: FXR:RXRa (NR concentration 270 nM, RXRa partner concentration 90 nM)
Method in brief: (§1)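 Custom Agilent 4×180K protein-binding microarrays carried double-stranded probes, each with a 34-nt variable region. These regions held direct-repeat seeds, single-nucleotide variants, half-site ablations and random human genomic background sequences. Ligand-free nuclear receptor dimers were incubated on the arrays for 1 h, antibodies against each partner (one per run) detected binding, and scanned fluorescence was regression-normalized. Binding z-scores take the random background probes as reference.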

[2] = system: LXRa:RXRa (NR concentration 270 nM, RXRa partner concentration 90 nM)
Method in brief: as §1

[3] = system: LXRa homodimer (NR concentration 270 nM)
Method in brief: as §1

[4] = system: LXRb:RXRa (NR concentration 270 nM, RXRa partner concentration 90 nM)
Method in brief: as §1

[5] = system: LXRb homodimer (NR concentration 270 nM)
Method in brief: as §1

[6] = system: PPARa:RXRa (NR concentration 270 nM, RXRa partner concentration 90 nM)
Method in brief: as §1

[7] = system: PPARg:RXRa (NR concentration 180 nM, RXRa partner concentration 90 nM)
Method in brief: as §1

[8] = system: PPARg:RXRa 270nM:90nM, anti-RXR (NR concentration 270 nM, RXRa partner concentration 90 nM)
Method in brief: as §1

[9] = system: PPARg:RXRa 30nM:10nM, anti-RXR (NR concentration 30 nM, RXRa partner concentration 10 nM)
Method in brief: as §1

[10] = system: PPARg:RXRa 90nM:30nM, anti-RXR (NR concentration 90 nM, RXRa partner concentration 30 nM)
Method in brief: as §1

[11] = system: PPARg:RXRa DBDmut IVT, anti-RXR (DBD mutation: RXRa K156A/R161A, NR concentration 270 nM, RXRa partner concentration 90 nM)
Method in brief: as §1

[12] = system: PPARg:RXRa IVT, anti-PPARg (NR concentration 270 nM, RXRa partner concentration 90 nM)
Method in brief: as §1

[13] = system: PPARg DBDmut:RXRa IVT, anti-PPARg (DBD mutation: PPARg1 K132A/R137A, NR concentration 270 nM, RXRa partner concentration 90 nM)
Method in brief: as §1

[14] = system: PPARg DBDmut IVT, anti-PPARg (DBD mutation: PPARg1 K132A/R137A, NR concentration 270 nM)
Method in brief: as §1

[15] = system: PPARg homodimer (NR concentration 180 nM)
Method in brief: as §1

[16] = system: PXR:RXRa (NR concentration 270 nM, RXRa partner concentration 90 nM)
Method in brief: as §1

[17] = system: PXR homodimer (NR concentration 270 nM)
Method in brief: as §1

[18] = system: RARa:RXR (NR concentration 270 nM, RXRa partner concentration 90 nM)
Method in brief: as §1

[19] = system: RARa homodimer (NR concentration 270 nM)
Method in brief: as §1

[20] = system: RARb:RXRa (NR concentration 270 nM, RXRa partner concentration 90 nM)
Method in brief: as §1

Sequence	PBM binding z-score [1]	PBM binding z-score [2]	PBM binding z-score [3]	PBM binding z-score [4]	PBM binding z-score [5]	PBM binding z-score [6]	PBM binding z-score [7]	PBM binding z-score [8]	PBM binding z-score [9]	PBM binding z-score [10]	PBM binding z-score [11]	PBM binding z-score [12]	PBM binding z-score [13]	PBM binding z-score [14]	PBM binding z-score [15]	PBM binding z-score [16]	PBM binding z-score [17]	PBM binding z-score [18]	PBM binding z-score [19]	PBM binding z-score [20]
ACAGGCAGGTGATGAAGGTAACTCAGGCTATCAT	-0.308	-0.138	-0.317	-0.214	-0.617	-0.126	0.575	-0.133	0.158	-0.0613	0.0324	0.0841	0.243	-0.423	-0.139	-0.235	0.0904	-0.0555	0.0189	0.121
CGAACTAGGTTATTGACAGGACAGTGAATAGTAA	0.276	0.886	0.37	0.406	-0.0993	2.09	2.41	2.12	0.574	1.47	5.85	5.11	0.805	0.514	0.855	0.198	0.237	0.554	0.372	0.837
CGAACTAGTTCAGAACAGGACAGTGAAGGATGAT	0.0852	-0.165	-0.0634	-0.449	-0.667	-0.356	0.524	-0.523	-0.163	-0.675	-0.157	-0.211	0.34	0.0845	-0.297	0.137	0.378	0.131	-0.252	0.618
CAAACTAGGTCACCGGATGGTCAAAGTCCGCATG	4.23	3.25	0.505	2.57	0.435	5.4	8.96	7.39	5.71	7.25	8.46	8.82	4.83	2.57	3.76	2.49	0.137	3.77	1.02	4.29
AGTCAAAGTTCACTAGGTAACATAAGATTCAGCT	4.79	5.28	3.12	3.27	1.4	4.86	7.49	6.62	3.82	5.79	2.79	5.27	1.65	1.65	3.16	4.33	3.16	2.97	2.25	4.79
ACTAGTTGGTCAGCTGAGGTCAGACACAATTCGG	2.41	1.65	1.19	2.03	0.149	2.42	0.879	1.07	0.223	0.908	1.02	1.86	0.583	0.951	1.04	4.31	0.813	2.75	0.218	2.86
CGATCGAGGGCATGAGTTGATAGCAAATGCCGAT	0.233	-0.0163	-0.798	-0.0334	-1.04	1.22	1.17	1.29	-0.0363	0.755	2.46	1.93	-0.505	-0.163	0.296	0.228	-0.306	0.106	-0.984	1.94
TCTTGTAGATCAACGGTTAAGAAAGCCGAAGCCT	0.513	0.28	-0.0283	0.131	-0.0358	1.14	0.464	2.61	3.23	3.03	1.73	0.568	0.699	0.541	0.0861	0.292	-0.149	0.701	0.15	0.235
CGTCCAAGGTCCGAGAGGTCAGTGAATGCCGAGT	2.4	1.89	1.06	1.86	-0.631	2.26	-0.135	0.688	-0.759	-0.083	-0.0478	0.0193	-1.25	-0.955	2.31	3.19	1.56	2.87	0.494	3.23
TCGTGTAGATCAAAGGTTAAGAAAGCCGAAGCCT	1.91	1.98	0.381	1.83	0.049	3.91	5.73	6.47	5.88	6.62	0.876	2.22	-0.315	-0.277	1.21	1.9	-0.215	2.68	0.495	1.86
CATCCAAGGTCAGCAGGTCAGTGAAAGCGACGTG	6.25	4.68	1.66	3.31	0.653	4.79	4.86	4.71	1.81	3.37	3.12	4.02	0.104	0.555	4.34	3.82	1.14	5.21	2.38	5.17
TAGCCTAGGTCAGTTCGGGCCAGTATACGCTATA	1.39	0.745	-0.272	0.551	-0.0472	1.22	0.33	0.647	-0.293	0.114	0.449	1.21	-0.878	-1.14	-0.282	1.53	-0.352	0.927	-0.951	2.92
GCTCGGCGGACAAGGTCAGAGCTTTGTCCGTAGA	1.19	1.42	-0.598	0.784	-1.28	2.03	-0.519	0.435	-0.807	-0.297	-0.55	0.128	-1.6	-1.83	-0.129	1.55	-0.547	1.95	-0.932	2.81
